± gives the standard deviation of the averaged measurements. In all, about 33,000 sequences were measured (“E-score (dimensionless, -0.5 to 0.5)”: median about -0.049, highest 2% from about 0.37 on). Only a selection was taken, and the highest values are over-represented in it overall.

The values that follow come from the supplement of paper PMC4166925.

The subject of the assay is T1, PmTbr T-box DNA-binding domain (GST fusion).
T1 sequence: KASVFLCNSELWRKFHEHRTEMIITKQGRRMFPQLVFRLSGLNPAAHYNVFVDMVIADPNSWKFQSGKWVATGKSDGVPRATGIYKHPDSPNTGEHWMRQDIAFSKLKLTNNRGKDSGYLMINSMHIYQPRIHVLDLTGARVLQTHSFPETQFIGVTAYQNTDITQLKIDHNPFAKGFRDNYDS
Description: PBM E-score of 8-mer (E-score (dimensionless, -0.5 to 0.5)); Tbr is Tbrain of the sea star Patiria miniata (Pm) or the sea urchin Strongylocentrotus purpuratus (Sp); higher = stronger binding preference. The conditions noted are these: the construct has about 5 more residues each side. A digest of the protocol: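 Using the Universal PBM Analysis Suite, every ungapped 8-mer received an enrichment E-score averaged over duplicate arrays. Probe intensities came from double-stranded Universal Agilent oligonucleotide arrays incubated with 200 nM GST-fused Tbr T-box DNA-binding domain in PBS (pH 7.5). That protein was expressed in BL21 E. coli at 20 °C and purified by glutathione affinity chromatography.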
On to AACCTCTC, for which the “PBM E-score of 8-mer” value was -0.0958 ± 0.093.
Under AACCTTAC stands -0.000525 ± 0.043.
Under AGTTAACA stands 0.334 ± 0.013; under AGACACCC, 0.259 ± 0.023; under AGTCACCC, -0.0493 ± 0.13.
Turning to ACACTACG, the “PBM E-score of 8-mer” value was 0.283 ± 0.0065.
Under TCTTCACA stands 0.377 ± 0.015; under CGAGAACA, 0.2 ± 0.0064; under CTGGCACA, 0.241 ± 0.0048.
As to CGATCCAG, the “PBM E-score of 8-mer” value came to -0.0702 ± 0.018.
As for TATGACAA, the “PBM E-score of 8-mer” value was determined as 0.0436 ± 0.061.
On to CAACGTCA, for which the “PBM E-score of 8-mer” value stood at 0.0459 ± 0.035.
In the case of AGTGTCGC, the “PBM E-score of 8-mer” value was determined as 0.415 ± 0.019.
In the case of TCGCGAAA, the “PBM E-score of 8-mer” value is 0.409 ± 0.025.
Consider ATGTCATC, for which the “PBM E-score of 8-mer” value was determined as -0.0845 ± 0.035.
For AACTGCAT, the “PBM E-score of 8-mer” value was -0.201 ± 0.029.
Consider AGCTGCCA, for which the “PBM E-score of 8-mer” value is 0.18 ± 0.026.
Regarding CACCTTAC, the “PBM E-score of 8-mer” value turned out to be 0.394 ± 0.0074.
Under CTTAACAC stands 0.434 ± 0.013; under CGGTAAAG, -0.102 ± 0.037; under GACATCGA, -0.0159 ± 0.0023.
In the case of GGCATTAC, the “PBM E-score of 8-mer” value is -0.165 ± 0.0079.
Turning to ATGAGGTA, the “PBM E-score of 8-mer” value came out at -0.093 ± 0.027.
Regarding AAGGTTTC, the “PBM E-score of 8-mer” value amounted to 0.0322 ± 0.0076.
For the sequence ATTGTTAC, the “PBM E-score of 8-mer” value is 0.194 ± 0.057.
Under CCACACCA stands 0.29 ± 0.033.
Under CATCTATC stands -0.196 ± 0.023; under AACGGGGT, -0.136 ± 0.084.
Under AATCGCAC stands 0.381 ± 0.0051.
In the case of GAAGTCTC, the “PBM E-score of 8-mer” value came out at 0.102 ± 0.062.
Turning to CTGTGATA, the “PBM E-score of 8-mer” value was 0.2528 ± 0.0022.
For the sequence CTCCCAAC, the “PBM E-score of 8-mer” value came to -0.0412 ± 0.0027.
On to CACTTGTC, for which the “PBM E-score of 8-mer” value amounted to 0.402 ± 0.0079.
Turning to ACCCATAT, the “PBM E-score of 8-mer” value is 0.0957 ± 0.013.
As for CATTGGGG, the “PBM E-score of 8-mer” value is -0.0156 ± 0.035.
Turning to CACCTCCA, the “PBM E-score of 8-mer” value is 0.423 ± 0.0067.
On to GAGGCCTA, for which the “PBM E-score of 8-mer” value came out at -0.176 ± 0.014.
On to ATATTGCC, for which the “PBM E-score of 8-mer” value was -0.106 ± 0.095.
Regarding AGTGATAA, the “PBM E-score of 8-mer” value came out at 0.317 ± 0.052.
Under AAGTGTCG stands 0.44424 ± 0.0003; under GTGTCAAC, 0.466 ± 0.007.
AACACCAT: the “PBM E-score of 8-mer” value was 0.3887 ± 0.0029.
As for AGATTTTC, the “PBM E-score of 8-mer” value was 0.0361 ± 0.063.
With AGTAGAGC, the “PBM E-score of 8-mer” value amounted to 0.00365 ± 0.047.
Regarding CGTGTCAC, the “PBM E-score of 8-mer” value came out at 0.3865 ± 0.0037.
On to AGTGTCTA, for which the “PBM E-score of 8-mer” value was 0.213 ± 0.017.
Consider GAGTGTCA, for which the “PBM E-score of 8-mer” value worked out at 0.436 ± 0.0041.
Consider CGCGCGAG, for which the “PBM E-score of 8-mer” value is 0.27 ± 0.023.
In the case of CAAAGGTC, the “PBM E-score of 8-mer” value is -0.13 ± 0.039.
Under CGTCACAG stands 0.243 ± 0.014; under GTCGACGA, 0.155 ± 0.015.
Under ACTGACAA stands 0.166 ± 0.009.
Regarding ACGTGCGG, the “PBM E-score of 8-mer” value is 0.191 ± 0.05.
For the sequence AACACTCA, the “PBM E-score of 8-mer” value worked out at 0.323 ± 0.0094.
As for AAGTGACG, the “PBM E-score of 8-mer” value turned out to be 0.4043 ± 0.003.
Under GCTTGTAA stands -0.0775 ± 0.029.
Under CGCTACCA stands 0.243 ± 0.024.
On to AATGACAC, for which the “PBM E-score of 8-mer” value is 0.355 ± 0.0044.
Turning to CAAGTTGA, the “PBM E-score of 8-mer” value came out at 0.116 ± 0.0034.
Consider TGCTAACA, for which the “PBM E-score of 8-mer” value was 0.369 ± 0.041.
As to ATGTGCTA, the “PBM E-score of 8-mer” value came to 0.396 ± 0.0083.
Regarding CTTAGGAA, the “PBM E-score of 8-mer” value is -0.24 ± 0.011.
Under GACACAGC stands 0.1102 ± 0.00023; under CAACTGAG, 0.0533 ± 0.042.
On to GCGCGTGA, for which the “PBM E-score of 8-mer” value stood at 0.322 ± 0.0044.
As for ACGCGTGC, the “PBM E-score of 8-mer” value was 0.14 ± 0.034.
As for ATCACCTC, the “PBM E-score of 8-mer” value came to 0.4197 ± 0.00045.
CTTGCTCA: the “PBM E-score of 8-mer” value is 0.0359 ± 0.0032.
With ACAACACT, the “PBM E-score of 8-mer” value was 0.37 ± 0.016.
In the case of ACAGGCTC, the “PBM E-score of 8-mer” value is 0.0148 ± 0.018.
For GGGTGACC, the “PBM E-score of 8-mer” value was -0.0479 ± 0.082.
In the case of CGCTTGAA, the “PBM E-score of 8-mer” value is -0.191 ± 0.056.
For ACTGCGAG, the “PBM E-score of 8-mer” value was found to be 0.179 ± 0.04.
As to CTGTTGAA, the “PBM E-score of 8-mer” value was -0.0551 ± 0.1.
With AGAGGTGA, the “PBM E-score of 8-mer” value stood at 0.352 ± 0.015.
Under GACCTCGC stands 0.0974 ± 0.064; under ACGTGTAG, 0.118 ± 0.015; under ATTGCGCG, 0.0393 ± 0.076.
As for AACACACT, the “PBM E-score of 8-mer” value came out at 0.229 ± 0.021.
Turning to AGCTATCC, the “PBM E-score of 8-mer” value was -0.334 ± 0.059.
With GCAATTCA, the “PBM E-score of 8-mer” value turned out to be 0.0777 ± 0.042.
With GGGTAGGA, the “PBM E-score of 8-mer” value was determined as -0.205 ± 0.052.
Under AGAGTGAT stands 0.239 ± 0.0043.
As to GTTGATCA, the “PBM E-score of 8-mer” value was 0.0616 ± 0.0014.
Under ATCAACGG stands -0.182 ± 0.042; under CAGACCCA, -0.0557 ± 0.00088; under ATTGTCGA, 0.0764 ± 0.052.
Under AGGACACG stands -0.0089 ± 0.017; under TGACCTCA, 0.0125 ± 0.0081; under CCGGTTAC, -0.0412 ± 0.0065.
In the case of AGGCGTAG, the “PBM E-score of 8-mer” value worked out at 0.0703 ± 0.0097.
As to AACTCAAC, the “PBM E-score of 8-mer” value was determined as -0.0361 ± 0.029.
With AGCGCGAC, the “PBM E-score of 8-mer” value came to 0.242 ± 0.003.
For CCTGACAC, the “PBM E-score of 8-mer” value worked out at 0.435 ± 0.0077.
As to TATGAGAA, the “PBM E-score of 8-mer” value was -0.274 ± 0.048.
Under AAGTGAAA stands 0.154 ± 0.056.
For the sequence CTCACATA, the “PBM E-score of 8-mer” value was 0.0666 ± 0.017.
Consider ACACTTTC, for which the “PBM E-score of 8-mer” value stood at 0.408 ± 0.0072.
For AGGTGTAG, the “PBM E-score of 8-mer” value stood at 0.408 ± 0.0046.
For the sequence CCACATTA, the “PBM E-score of 8-mer” value amounted to 0.126 ± 0.0023.
Under AGGTGACG stands 0.4629 ± 0.0014; under GCCGACAA, 0.116 ± 0.04.
Consider CTCACCAC, for which the “PBM E-score of 8-mer” value was 0.209 ± 0.054.
Under GCTCACAC stands 0.424 ± 0.01.
Take CTCCCCAA: the “PBM E-score of 8-mer” value is -0.12 ± 0.0034.
On to GTAGAACA, for which the “PBM E-score of 8-mer” value came to -0.0515 ± 0.048.
With CAATATCG, the “PBM E-score of 8-mer” value is 0.06478 ± 0.00031.
Under GCATCTGA stands -0.0824 ± 0.1.
On to TCCTTAGA, for which the “PBM E-score of 8-mer” value was -0.289 ± 0.043.
